# Measurements taken from the supplement of paper PMC6555819.
# Key:
# Assay in all cases: PBM binding z-score (relative to random genomic background probes); higher = stronger binding; sequences stand for … in GC…GCGATTGACAGCGTAGAATGAAGG
# [1] = test system: FXR:RXRa (NR concentration 270 nM, RXRa partner concentration 90 nM)
# In short: (§1)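 Ligand-free nuclear receptor dimers were applied to custom Agilent 4×180K protein-binding microarrays whose double-stranded probes carried direct-repeat seeds, single-nucleotide variants, half-site ablations and random human genomic background sequences in 34-nt variable regions. Incubation lasted 1 h. Binding z-scores were computed against the random background probes from regression-normalized fluorescence.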
# [2] = test system: LXRa:RXRa (NR concentration 270 nM, RXRa partner concentration 90 nM)
# In short: as §1
# [3] = test system: LXRa homodimer (NR concentration 270 nM)
# In short: as §1
# [4] = test system: LXRb:RXRa (NR concentration 270 nM, RXRa partner concentration 90 nM)
# In short: as §1
# [5] = test system: LXRb homodimer (NR concentration 270 nM)
# In short: as §1
# [6] = test system: PPARa:RXRa (NR concentration 270 nM, RXRa partner concentration 90 nM)
# In short: as §1
# [7] = test system: PPARg:RXRa (NR concentration 180 nM, RXRa partner concentration 90 nM)
# In short: as §1
# [8] = test system: PPARg:RXRa 270nM:90nM, anti-RXR (NR concentration 270 nM, RXRa partner concentration 90 nM)
# In short: as §1
# [9] = test system: PPARg:RXRa 30nM:10nM, anti-RXR (NR concentration 30 nM, RXRa partner concentration 10 nM)
# In short: as §1
# [10] = test system: PPARg:RXRa 90nM:30nM, anti-RXR (NR concentration 90 nM, RXRa partner concentration 30 nM)
# In short: as §1
# [11] = test system: PPARg:RXRa DBDmut IVT, anti-RXR (DBD mutation: RXRa K156A/R161A, NR concentration 270 nM, RXRa partner concentration 90 nM)
# In short: as §1
# [12] = test system: PPARg:RXRa IVT, anti-PPARg (NR concentration 270 nM, RXRa partner concentration 90 nM)
# In short: as §1
# [13] = test system: PPARg DBDmut:RXRa IVT, anti-PPARg (DBD mutation: PPARg1 K132A/R137A, NR concentration 270 nM, RXRa partner concentration 90 nM)
# In short: as §1
# [14] = test system: PPARg DBDmut IVT, anti-PPARg (DBD mutation: PPARg1 K132A/R137A, NR concentration 270 nM)
# In short: as §1
# [15] = test system: PPARg homodimer (NR concentration 180 nM)
# In short: as §1
# [16] = test system: PXR:RXRa (NR concentration 270 nM, RXRa partner concentration 90 nM)
# In short: as §1
# [17] = test system: PXR homodimer (NR concentration 270 nM)
# In short: as §1
# [18] = test system: RARa:RXR (NR concentration 270 nM, RXRa partner concentration 90 nM)
# In short: as §1
# [19] = test system: RARa homodimer (NR concentration 270 nM)
# In short: as §1
# [20] = test system: RARb:RXRa (NR concentration 270 nM, RXRa partner concentration 90 nM)
# In short: as §1
Sequence,PBM binding z-score [1],PBM binding z-score [2],PBM binding z-score [3],PBM binding z-score [4],PBM binding z-score [5],PBM binding z-score [6],PBM binding z-score [7],PBM binding z-score [8],PBM binding z-score [9],PBM binding z-score [10],PBM binding z-score [11],PBM binding z-score [12],PBM binding z-score [13],PBM binding z-score [14],PBM binding z-score [15],PBM binding z-score [16],PBM binding z-score [17],PBM binding z-score [18],PBM binding z-score [19],PBM binding z-score [20]
TTACCAAGGTGAAGGTCCTTGATCCCTCTGTAGA,0.794,0.644,-0.31,1.04,-0.95,1.87,1.33,2.39,0.878,2.03,1.64,2.67,-0.58,-0.0809,-0.00432,0.544,-0.323,1.01,-0.146,1.75
AGAACGAGGGCACGCTGAGTTGGTAGCAGAGTAG,0.682,0.402,-0.489,-0.113,-0.719,1.87,1.62,1.46,-0.03,0.942,4.25,3.68,0.349,-0.628,-0.387,0.612,-0.377,0.517,-1.12,2.46
CAAACTAGGTCAAGGTCATAGTCGGTTTGTGCCA,6.58,5.31,3.83,4.11,1.07,5.92,9.25,7.76,6.24,8,8.52,8.68,4.59,1.94,4.4,5.2,2.73,5.56,1.31,4.97
AGTCAAAGTTCACCAGGTAACGTAAGATTCAGCT,6.31,5.59,3.52,3.85,1.05,5.19,6.96,6.68,3.83,6.1,1.37,4,1.09,1.39,3.02,4.67,2.63,4.15,1.72,5.18
GGAACGAGGGCAAGTCGATAGCAGAGTTTGATGG,0.383,0.00226,-0.566,-0.0585,-0.781,1.48,0.928,0.703,-0.275,0.116,3.57,2.5,-0.206,-0.527,-0.162,0.167,0.469,-0.0113,-0.744,2.41
TGAATGAGGTGATAAGATCAGGGAACGTTGCAAA,0.365,-0.0507,-0.391,-0.155,-0.466,1.08,0.727,1.24,0.758,0.92,1.64,2.01,0.612,0.281,-0.472,-0.0646,-0.0145,0.43,-0.23,0.351
CGAACTAGGTCATCCATGACAGTGAATACATTGA,3.96,2.2,0.578,2.07,0.325,5.09,7.88,6.33,4.18,5.8,8.18,8.57,4.46,1.2,1.67,1.53,0.0131,2.26,0.371,3.98
TGAATGAGGTTATAAGATAAGGGAACGTTGCAAA,1.34,1.2,-0.153,0.988,0.119,2.45,1.43,1.62,0.912,1.51,0.589,1.42,1.45,0.957,0.436,0.669,0.0149,1.32,-0.0101,1.04
ACTAGGAGGCCAAGGGTCACTCAAGATTAGTCCG,2.82,3.11,0.119,2.83,0.0149,4.59,8.49,7.94,7.43,8.35,1.26,3.95,-0.025,-0.509,3.03,3.57,0.414,4.7,1.03,3.64
TCATACAGGTAAAAGGTGAAAGTCGGTGTGGTAA,1.87,1.87,-0.0272,2.18,0.661,4.39,6.38,6.45,5.73,7.08,3.28,3.68,0.157,1.18,1.6,1.83,0.448,3.13,1.16,2.1
TCTTGTAGATCAAGGGTTAAGAAAGCCGAAGCCT,0.439,0.813,-0.616,0.958,-0.606,3.12,5.36,6.4,5.41,7.18,1.55,2.33,0.632,-0.0594,1.12,0.471,-0.23,1.06,-0.354,0.694
CCGACTGGAGCAGAAAGGTTACCATACCATCCGG,0.42,0.894,-0.0298,0.813,-0.611,1.77,1.61,2.5,0.683,2.24,0.54,0.511,-0.716,-0.66,0.708,1.02,-0.102,2.11,-0.788,1.52
CCGACTGGGGCAGAAAGGATACCATACCATCCGG,-0.81,-0.88,-0.438,-0.926,-1.2,-0.597,0.937,-0.0255,-0.593,-0.344,0.646,0.728,-0.578,-1.57,-0.142,-0.951,-0.394,-1.06,-0.437,0.0733
CAGACTAGGTCAAGAGGTCAAAGTCCGCTTCCCG,7.03,6.1,5.88,5.69,1.64,6.29,8.59,7.74,5.99,7.54,7.08,7.26,0.894,0.414,5.61,6.21,1.93,7.55,0.913,5.39
TCTTGTGGATCAGCAGGTTAAGAAAGCTGGCCAA,0.261,0.254,-0.184,0.0295,-0.411,0.761,-0.589,1.27,2.47,1.83,1.59,0.745,-0.449,0.165,0.237,0.354,-0.204,0.573,0.249,0.338
CCTGCTAGGTCATGGTCAGTTAATCTACAGTATG,3.84,2.66,0.0744,1.97,-0.163,3.48,2.31,2.88,0.868,2.13,4.72,3.92,0.767,0.558,1.63,2.31,-0.286,2.62,0.426,3.96
ATATGTAGGTTATAGGGTCATTCAGTTTGCGCAT,4.47,4.26,2.22,3.98,1.38,5.36,7.99,7.04,5.54,7.25,7.51,7.16,2.03,1.57,3.17,4.88,8.92,5.18,1.96,3.19
TCTTGTAGACCAATAGAGGTTAAGAAAGTGCGCT,0.806,3.66,0.598,1.84,0.292,2.14,0.00378,1.69,2.88,1.93,2.08,1.7,0.86,0.346,0.191,3.17,0.469,1.6,0.38,1.01
GCACCAAGGTGAATAGGTCGTTGATGAGTAGGCG,0.712,0.592,-0.472,0.429,-0.835,2.37,1.17,1.62,0.404,0.742,2.07,2.2,-0.106,-0.894,1.01,0.721,-0.261,1.6,-0.487,1.93
TCTAGCAGGCCAGAGGGTCACTCACGAGGTACGG,0.586,0.658,-0.609,1.13,-1.2,2.2,1.46,2.63,1.82,2.54,0.776,0.783,-0.376,-1.19,1.31,1.51,-0.605,2.52,-0.397,2.25
TATACAGGGTCAAAGGCTAGAGTACGAATGTCGA,7.16,6.17,2.74,4.84,2.57,5.93,7.9,7.07,5,6.71,2.33,4.88,1.73,2.03,3.15,4.01,1.01,5.02,1.11,4.53
TGTCAAAGTTTAAAGGTAACGTAAGTATCCACAC,1.49,1.72,0.175,1.29,-0.187,2.79,4.23,4.3,1.98,3.41,-0.319,2.73,0.942,1.54,0.899,1.7,0.39,2.12,0.576,2.46
ATTTACGGGTCAACGAGGTTATAGCACGCGTATA,7.58,5.96,2.29,4.93,1.41,6.1,6.73,6.17,3.27,5.21,3.42,4.88,2.57,2.5,2.8,5.6,4.18,5.97,1.69,4.48
TCTGCTAGGTCAACGAGGGTCAGCTAATCTGCTA,4.68,4.83,0.398,3.04,0.26,4.27,3.36,3.79,2.12,3.02,4.34,4.28,-0.294,-0.307,2.15,4.96,-0.4,4.03,-0.252,4.65
CTACCAAGGTGAACAAGGTCGATGATTACTATTC,0.946,0.835,0.167,1.18,-0.531,2.13,1.2,0.941,0.12,0.353,2.72,2.64,0.547,0.654,0.419,1.43,0.443,1.63,0.548,1.95
CGAACGAGGGCATGAGTGGATAGCAAATGCCGAT,0.364,0.334,-0.533,0.059,-0.983,1.22,1.27,0.947,0.0449,0.449,2.74,1.85,-0.478,-0.831,-0.474,0.213,-0.305,0.373,-0.274,1.91
CCTTACGGGGCACTGACAGGTTATAGCATTTGGA,-0.345,0.0473,-0.267,0.0491,-0.831,0.455,0.465,-0.156,-0.0268,-0.232,1.49,0.641,-0.296,-0.753,0.227,-0.0592,-0.274,0.21,0.0601,1.03
TCTATTAGTTGAACGGCAACCGACGAGTCCGTTT,0.294,0.618,0.311,0.621,0.735,0.859,0.133,1.87,3.63,2.83,2.15,0.0618,0.259,0.73,0.735,0.661,0.768,0.372,0.868,0.424
CCTAGTTGGTCAAGAGGTCACACACCGGATATGA,5.19,5.02,3.61,4.58,0.768,5.71,5.69,5.36,3.16,4.81,2.07,4.43,0.763,0.00136,3.36,4.96,1.63,5.63,1.6,4.83
